# Results: PubChem BioAssay (NCATS)
# Values joined by “and” are separate entries in the source; they are usually repeats but may differ in a detail not shown here. Equal entries are not always repeated. Inconclusive results are not listed. Active and inactive are the calls of the source. Calls come from the whole dose curve; as a rule, active = well fitted cell-killing curve with a large enough effect; inconclusive = small, poorly fitted or top-dose-only effect; inactive = flat fitted curve, though single readings scatter.
# Assay: Cellular viability qHTS for adrenocortical cancer (ACC) cell line SW-13 (AID 1963989); note: nearly all actives have a fitted effect of over 65% in size;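 for activity (max response): cells grown in serum-free medium with ITS supplement; % is set by controls: 0 for no effect and ±100 for the full control effect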
# Settings: SW-13 ACC cells viability, CellTiter-Glo, 48 h; activity (max response): stronger effect = lower value
# How it was run: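 Luminescent ATP read-out (CellTiter-Glo, 20 min at room temperature) measured metabolically competent SW-13 cells after 48 h compound treatment. Final concentrations spanned up to 46 uM; bortezomib served as positive control.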
# Potency is the fitted concentration of half-maximal effect.
Compound,activity (max response),Potency
Cc1cccc(C)c1NC(=O)c1ccc(N)cc1,6.32% (inactive),
CN1CCN(CC(=O)N2c3ccccc3C(=O)Nc3cccnc32)CC1,-3% (inactive),
CCN(C(=O)c1ccccc1OC)c1cc2c(cc1N1CCNC[C@H]1C)n(C)c(=O)n2C,1.48% (inactive),
COc1ccc(Cc2cnc(N)nc2N)cc1OC,8.41% (inactive),
Cc1oc(=O)oc1COC(=O)[C@@H]1N2C(=O)[C@@H](NC(=O)[C@H](N)c3ccccc3)[C@H]2SC1(C)C,7.35% (inactive),
COc1ccc(S(=O)(=O)N(CCO)c2ccccc2CN(C)C/C=C/c2ccc(Cl)cc2)cc1,,10 µM (active)
COc1cc(N2CCN(C)CC2)ccc1Nc1ncc2c(n1)N(C)c1ccccc1C(=O)N2C,,15.8 µM (active)
O=C(NO)c1ccc(C2=Nc3ccccc3Oc3ccccc32)cc1,,22.4 µM (active)
CCCCNc1ncc2c(-c3ccc(F)cc3)nn(CC3CCC(N)CC3)c2n1 (stereo not drawn),,11.3 µM (active)
Cc1[nH]c2ccccc2c1CCNCc1ccc(/C=C/C(=O)NO)cc1,,0.251 µM (active)
CN1CCCN=C1/C=C/c1cccs1,0.0735% (inactive) and 9.48% (inactive),
C=C1C[C@@]2(O)O[C@@]3(C[C@H]2C(C)C)[C@@H](C)CC[C@@H]13,6.19% (inactive),
CC(C)NCC(O)c1cc(O)cc(O)c1 (stereo not drawn),13.2% (inactive),
C[C@@H]1N=C(N)NC(N(C)C)=N1,-4.04% (inactive),
NC(=O)c1ncn([C@@H]2O[C@H](CO)[C@@H](O)[C@H]2O)c1O,14.2% (inactive) and 14.7% (inactive) and 8.98% (inactive),
CNCc1ccccc1,8.2% (inactive),
Cc1onc(-c2c(Cl)cccc2Cl)c1C(=O)Cl,17.1% (inactive),
CN1C(=O)CC(C)(c2ccccc2)C1=O (stereo not drawn),-10.7% (inactive),
CN1CCCN(C(=O)c2cccc(-c3ccc(/C=C4/C(=O)Nc5ccc(Cl)cc54)o3)c2)CC1,,25.1 µM (active)
O=C1OC(CN2CCOCC2)CN1/N=C/c1ccc([N+](=O)[O-])o1 (stereo not drawn),-3.41% (inactive),

Compound,activity (max response),Potency
C[C@@]12C(=O)OC(=O)[C@]1(C)C1CCC2O1,,7.31 µM (active)
CCOCCn1c(N2CCCN(C)CC2)nc2ccccc21,-8.77% (inactive),
CC[C@@H](C)Nc1cc(C(=O)NC2CC3CCC(C2)N3c2ccc(C(=O)C3CC3)cn2)c(C)cc1C(N)=O (stereo partly drawn),,0.355 µM (active)
COc1cccc2c1C(=O)c1c(O)c3c(c(O)c1C2=O)C[C@@](O)(C(=O)CO)C[C@@H]3O[C@H]1C[C@H](N)[C@H](O)[C@H](C)O1,,2.31 µM (active) and 891 nM (active)
CC(C)NCC(O)COc1cccc2[nH]ccc12 (stereo not drawn),-13.8% (inactive),
CC(C)C[C@@H](N)C(=O)O,8.35% (inactive),
COc1c(Nc2ncc(Cl)c(N[C@H]3[C@H](C(N)=O)[C@@H]4C=C[C@@H]3C4)n2)ccc2c1CCC(N1CCOCC1)CC2 (stereo partly drawn),,15.8 µM (active)
C[C@@]12C(=O)OC(=O)[C@]1(C)[C@H]1CC[C@@H]2O1,,15.8 µM (active)
N#Cc1cc2cc(CN3CCC(Nc4ncnc5sc(CC(F)(F)F)cc45)CC3)c(O)cc2n1Cc1cn[nH]c1,,14.1 µM (active)
CC(C)(C)c1ccc(C(=O)CCCN2CCC(OC(c3ccccc3)c3ccccc3)CC2)cc1,,13 µM (active)
COc1ccc(S(=O)(=O)Nc2cc(-c3csc(C#N)c3)ccc2C)cc1,,0.0631 µM (active)
CCCCC1(COC(=O)CCC(=O)O)C(=O)N(c2ccccc2)N(c2ccccc2)C1=O,6.69% (inactive),
C[C@]12CCCN1CC1=NNC(=O)c3cc(F)cc4[nH]c2c1c34,-23.5% (inactive),
Cc1c(NC(C)C)c(=O)n(-c2ccccc2)n1C,8.03% (inactive),
CC(C)Cc1ccc([C@@H](C)C(=O)NS(C)(=O)=O)cc1,5.6% (inactive),
CCCCNc1ncc2c(-c3ccc(CN4CCN(C)CC4)cc3)cn(C3CCC(O)CC3)c2n1 (stereo not drawn),,11.2 µM (active)
CC(=O)Nc1ccc(OC(=O)c2ccccc2OC(C)=O)cc1,8.82% (inactive),
O=S(=O)(O)c1cc(I)c(O)c2ncccc12,0.547% (inactive),
CC(=O)N[C@H]1CSSC[C@@H](C(N)=O)NC(=O)[C@H](C(C)C)NC(=O)[C@H](C)NC(=O)[C@H](Cc2cnc[nH]2)NC1=O,-0.986% (inactive),

# Assay: Cellular viability qHTS for adrenocortical cancer (ACC) cell line NCI-H295R (AID 1963990); note: nearly all actives have a fitted effect of over 60% in size;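 for activity change, negative = viability loss: 0% = DMSO only wells and -100% = full killing with cytotoxic reference compound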
# Settings: CellTiter-Glo ATP luminescence, 48 h; series mostly up to 46.1 µM; activity change, negative = viability loss: at the top concentration
# How it was run: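 IC50 and maximal efficacy derive from four-parameter logistic modelling of titration curves, with reads scaled between DMSO-only wells (0%) and doxorubicin hydrochloride (100% inhibition). Compounds spanned up to 46 uM over 48 h.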
Compound,"activity change, negative = viability loss",Potency
Cc1cccc(C)c1NC(=O)c1ccc(N)cc1,-11.8% (inactive),
CN1CCN(CC(=O)N2c3ccccc3C(=O)Nc3cccnc32)CC1,-2.51% [at 3.81 µM] (inactive),
CCN(C(=O)c1ccccc1OC)c1cc2c(cc1N1CCNC[C@H]1C)n(C)c(=O)n2C,-8.03% (inactive),
COc1ccc(Cc2cnc(N)nc2N)cc1OC,-4.1% (inactive),
Cc1oc(=O)oc1COC(=O)[C@@H]1N2C(=O)[C@@H](NC(=O)[C@H](N)c3ccccc3)[C@H]2SC1(C)C,-22.4% (inactive),
COc1ccc(S(=O)(=O)N(CCO)c2ccccc2CN(C)C/C=C/c2ccc(Cl)cc2)cc1,,12.6 µM (active)
COc1cc(N2CCN(C)CC2)ccc1Nc1ncc2c(n1)N(C)c1ccccc1C(=O)N2C,,14.1 µM (active)
O=C(NO)c1ccc(C2=Nc3ccccc3Oc3ccccc32)cc1,,5.01 µM (active)
CCCCNc1ncc2c(-c3ccc(F)cc3)nn(CC3CCC(N)CC3)c2n1 (stereo not drawn),,7.15 µM (active)
Cc1[nH]c2ccccc2c1CCNCc1ccc(/C=C/C(=O)NO)cc1,,0.112 µM (active)
CN1CCCN=C1/C=C/c1cccs1,,inactive
C=C1C[C@@]2(O)O[C@@]3(C[C@H]2C(C)C)[C@@H](C)CC[C@@H]13,-0.395% (inactive),
CC(C)NCC(O)c1cc(O)cc(O)c1 (stereo not drawn),-10.2% (inactive),
C[C@@H]1N=C(N)NC(N(C)C)=N1,10.5% (inactive),
NC(=O)c1ncn([C@@H]2O[C@H](CO)[C@@H](O)[C@H]2O)c1O,,inactive
CNCc1ccccc1,0.248% (inactive),
Cc1onc(-c2c(Cl)cccc2Cl)c1C(=O)Cl,-1.71% (inactive),
CN1C(=O)CC(C)(c2ccccc2)C1=O (stereo not drawn),-13.3% (inactive),
CN1CCCN(C(=O)c2cccc(-c3ccc(/C=C4/C(=O)Nc5ccc(Cl)cc54)o3)c2)CC1,,4.47 µM (active)
O=C1OC(CN2CCOCC2)CN1/N=C/c1ccc([N+](=O)[O-])o1 (stereo not drawn),,16.4 µM (active)

Compound,"activity change, negative = viability loss",Potency
C[C@@]12C(=O)OC(=O)[C@]1(C)C1CCC2O1,,2.31 µM (active)
CCOCCn1c(N2CCCN(C)CC2)nc2ccccc21,-13.7% (inactive),
CC[C@@H](C)Nc1cc(C(=O)NC2CC3CCC(C2)N3c2ccc(C(=O)C3CC3)cn2)c(C)cc1C(N)=O (stereo partly drawn),,0.355 µM (active)
COc1cccc2c1C(=O)c1c(O)c3c(c(O)c1C2=O)C[C@@](O)(C(=O)CO)C[C@@H]3O[C@H]1C[C@H](N)[C@H](O)[C@H](C)O1,,23.1 µM (active) and 7.08 µM (active)
CC(C)NCC(O)COc1cccc2[nH]ccc12 (stereo not drawn),-4.84% (inactive),
CC(C)C[C@@H](N)C(=O)O,-18.3% [at 20 µM] (inactive),
COc1c(Nc2ncc(Cl)c(N[C@H]3[C@H](C(N)=O)[C@@H]4C=C[C@@H]3C4)n2)ccc2c1CCC(N1CCOCC1)CC2 (stereo partly drawn),,7.94 µM (active)
C[C@@]12C(=O)OC(=O)[C@]1(C)[C@H]1CC[C@@H]2O1,,3.98 µM (active)
N#Cc1cc2cc(CN3CCC(Nc4ncnc5sc(CC(F)(F)F)cc45)CC3)c(O)cc2n1Cc1cn[nH]c1,,8.91 µM (active)
CC(C)(C)c1ccc(C(=O)CCCN2CCC(OC(c3ccccc3)c3ccccc3)CC2)cc1,,5.8 µM (active)
COc1ccc(S(=O)(=O)Nc2cc(-c3csc(C#N)c3)ccc2C)cc1,,0.0794 µM (active)
CCCCC1(COC(=O)CCC(=O)O)C(=O)N(c2ccccc2)N(c2ccccc2)C1=O,-10.7% (inactive),
C[C@]12CCCN1CC1=NNC(=O)c3cc(F)cc4[nH]c2c1c34,-20.1% (inactive),
Cc1c(NC(C)C)c(=O)n(-c2ccccc2)n1C,-3.2% (inactive),
CC(C)Cc1ccc([C@@H](C)C(=O)NS(C)(=O)=O)cc1,3.39% (inactive),
CCCCNc1ncc2c(-c3ccc(CN4CCN(C)CC4)cc3)cn(C3CCC(O)CC3)c2n1 (stereo not drawn),,6.31 µM (active)
CC(=O)Nc1ccc(OC(=O)c2ccccc2OC(C)=O)cc1,3.64% (inactive),
O=S(=O)(O)c1cc(I)c(O)c2ncccc12,7.85% (inactive),
CC(=O)N[C@H]1CSSC[C@@H](C(N)=O)NC(=O)[C@H](C(C)C)NC(=O)[C@H](C)NC(=O)[C@H](Cc2cnc[nH]2)NC1=O,-14.5% (inactive),
